Assay outcomes as filed in PubChem.
An excerpt weighted towards active compounds, which were near 21% of everything screened.
Pf growth 48h – P. falciparum growth inhibition at 48 hours (one generation); P. falciparum luciferase growth in erythrocytes, 48 h; Potency, µM (top dose mostly 28.7 µM), for the others: at the highest dose activity change, negative = inhibition, most hits filed as inhibitors; 310,000 tested, 5.9% active; note: potency is the fitted concentration of half-maximal effect; % is set by controls: 0 for no effect and ±100 for the full control effect
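Cell-based growth assay: transgenic P. falciparum expressing firefly luciferase, cultured in red cells within RPMI 1640 containing 0.5% w/v Albumax, 24 mM bicarbonate and gentamycin. A drop in luciferase activity indicates inhibition.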
Pf growth 96h – P. falciparum growth inhibition at 96 hour, primary screen for plastid delayed-death inhibitors; 320,000 tested, 6.9% active; P. falciparum luciferase reporter growth, 96 h; Potency, µM (top dose mostly 28.7 µM), for inactives: top-dose activity change, negative = inhibition, actives largely listed as inhibitors; AID 504834; note: potency is the fitted concentration of half-maximal effect; % is set by controls: 0 for no effect and ±100 for the full control effect
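Two-generation exposure (96 h) targets delayed-death phenotype. Reporter parasites carrying integrated firefly luciferase, in red cells at 2% hematocrit and 0.05% parasitemia final, kept at 37 C, 5% CO2; luminescence loss indicates inhibition.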
Shiga toxin inh – blocks Shiga toxin action in Vero cells; Vero cells, Shiga toxin protein synthesis inhibition reporter; 290,000 tested, 9.2% active; inhibition, % at 38.7 µM; in the data active = inhibition mostly above about 28%, no sharp cut-off; inactive = mostly below about 43%; note: 0% is about no effect
CHX counter – counter-screen for Shiga toxin inhibitors: cycloheximide protein synthesis inhibition; cell reporter, cycloheximide protein synthesis inhibition counterscreen; max response, %; 300,000 tested, 12% active; AID 2314; in the data active = max response mostly above about 13%, no sharp cut-off; inactive = mostly below about 14%; note: read at 38.3 µM for the half of the compounds with a filed dose; 0% is about no effect
HCMV inh – human cytomegalovirus inhibition. HFF cells, HCMV-luciferase reporter, 72 h; active compounds read low. activity change, negative = inhibition, % at 57.5 µM. 410,000 tested, 4.5% active; in the data active = activity change below about -60%; inconclusive = no clear call, values can overlap the other calls; inactive = above about -39%; note: % is set by controls: 0 for no effect and ±100 for the full control effect
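Cell-based, HFFs, 1000 cells/well, 16 h 37C; cpds in DMSO + HCMV-luc, MOI 1 PFU/cell; 72 h 37C; OneGlo luminescence after 5 min RT; norm. to buffer vs Salinomycin 10uM.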
HCV inh – HCV inhibition; Huh7.5.1 HCVcc-Cre infection, luciferase reporter, 44 h; Potency, µM (series often up to 41.8 µM), without a hit: at the top dose activity change, negative = inhibition, most hits filed as inhibitors; 340,000 tested, 3.4% active; AID 651820; note: potency is the fitted concentration of half-maximal effect; % is set by controls: 0 for no effect and ±100 for the full control effect
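Cells (1,000/well) were plated 4 h before compound, then infected with HCVcc-Cre virus (~0.5 moi). After 44 h further culture, infection was read as luciferase luminescence following a 15 min substrate incubation at room temperature.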
The depositor's hits bear a star; ? = inconclusive; . = no result shown. Unless noted, calls come from the whole dose curve; as a rule, active = well fitted inhibition curve with a large enough effect; inconclusive = small, poorly fitted or top-dose-only effect, or another doubt; inactive = no such curve, though single readings can be large or run the other way.

SMILES	Pf growth 48h	Pf growth 96h	Shiga toxin inh	CHX counter	HCMV inh	HCV inh
CCn1c2ccccc2c2cc(NC(C)=O)ccc21	.	-8%	-13	-2	69	?
CCCCN(C)C(=S)Nc1ccc2nc(N3CCN(CC)CC3)cc(C)c2c1	?	?	82*	13	-26	-21%
COc1cccc(CN2CC(C(=O)N(C)Cc3ccc(C)cc3)CCC2=O)c1 (stereo unspecified)	?	5%	29	43*	0	-4%
C[n+]1ccn(CC(=O)c2ccc(Cl)cc2)c1	-29%	17%	-13	-3	-8	13%
O=C(NCCc1ccccc1)c1ccc2nc(CCc3ccccc3)oc2c1	.	.	.	.	65	.
CC(/C=C/c1ccccc1)=N\NC(=O)CCc1ccccc1	?	32%	16	7	-20	?
CCCCN(CC)C(=O)CSc1nc2c(sc(=S)n2-c2ccc(OCC)cc2)c(=O)[nH]1	?	?	-9	0	?	-1%
COC(=O)C1CCN(CC(=O)NC(=O)NC2CCCCC2)CC1	0%	32%	22	4	-98*	15%
Cc1ccc(C(=O)N[C@@H](C)CN2C3=NC[C@H](C)N3C[C@H]2Cc2ccc(O)cc2)cc1Br	10µM*	4.1µM*	5	12	.	.
C/C(CC(=O)Nc1ccccn1)=N\NC(=O)c1cnccn1	12%	-11%	79*	44*	7	21%
Cc1cc(-c2ccccc2)n2nc(-c3ccc(Cl)cc3)cc2n1	.	.	.	.	-4	.
Cc1ccc(C(=O)Nc2ccc(N3CCN(C)CC3)nc2)cc1	413%	?	41	32*	40	8%
COc1ccc(Nc2nc(N)nc(CSC(=S)N3CCN(C)CC3)n2)cc1	17%	?	19	17*	8	11%
O=C(/C=C/c1ccccc1[N+](=O)[O-])Nc1cccnc1	135%	178%	45*	36*	86	11%
S=C(NC1CCCCC1)N1CCN(c2ccccn2)CC1	-14%	12µM*	-10	7	9	-10%
CCOc1ccc(CCNC(=O)CN2CCN(Cc3ccccc3F)C2=O)cc1OCC	?	1.5µM*	-4	-3	-3	11µM*
O=C(Cn1nnc2c(cnn2-c2ccc(F)cc2)c1=O)OC1CCCCC1	16%	.	64	28*	-8	17%
Clc1cccc(N2CCN(Cc3ccc(Br)o3)CC2)c1	30%	19%	-2	0	-31	2%
CCc1ccc2[nH]c(C(=O)Nc3ccc(C)c(F)c3)cc2c1	?	?	39*	17*	-28	-5%
N#Cc1ccsc1NC(=O)c1cccc([N+](=O)[O-])c1	3%	11%	52*	23*	27	10µM*
COc1ccc(Nc2nc(N)nc(CSC(=S)N3CCCCC3C)n2)cc1 (stereo unspecified)	-27%	?	65*	28*	-63*	?
Cc1cc(NS(=O)(=O)c2ccc(NC(=O)COc3ccc(C#N)cc3)cc2)nc(C)n1	.	.	.	.	-13	9%
Cn1c(N)c(C(=O)COC(=O)C2(c3cccc(F)c3)CCCC2)c(=O)n(C)c1=O	7.4µM*	13µM*	-6	-1	?	?
Cc1cc(C(=O)Nn2cnc3ccccc3c2=O)ccc1[N+](=O)[O-]	12%	27%	-8	5	-24	-2%
Cc1ccc(C(=O)Nc2nc3ccccc3c(=O)s2)cc1	20%	17%	101*	43*	-23	8.9µM*
SMILES	Pf growth 48h	Pf growth 96h	Shiga toxin inh	CHX counter	HCMV inh	HCV inh
COc1ccccc1NC(=O)CN1C(=O)CC(c2ccc(C)c(C)c2)=Nc2ccccc21	.	.	.	.	-5	.
O=C(/C=C/c1ccc([N+](=O)[O-])cc1)c1cccnc1	-1%	-26%	-6	-2	31	33%
COc1ccc(NC(=O)Cn2c(SCc3ccc(C)cc3)nc3cccnc32)c(OC)c1	.	.	.	.	49	.
O=C(Nc1ccn(Cc2ccccc2)n1)c1cccc(Cn2cc([N+](=O)[O-])cn2)c1	-8%	-43%	21	-2	-17	-21%
CCc1ccc(-n2c(=O)c3cccnc3n2CC(=O)NCc2ccc(F)cc2)cc1	.	.	.	.	-10	.
CN(Cc1cnn(C)c1)C(=O)C1CCC(=O)N(Cc2ccc(Cl)cc2)C1 (stereo unspecified)	5%	-18%	12	-6	-33	.
Cc1cc(NC(=O)C2COc3ccccc3O2)no1 (stereo unspecified)	54%	-27%	61*	37*	49	12%
CC(OC(=O)c1cc(O)c2ccccc2c1O)C(=O)Nc1ccc(C(N)=O)cc1 (stereo unspecified)	?	12µM*	.	.	31	?
CC(C)(C)N(Cc1ccccc1)C(=O)COC(=O)c1ccc2ccccc2n1	.	.	.	.	-25	0%
Cc1ccc(-n2ncc3c(N4CCCCC4)ncnc32)cc1	.	.	.	.	-101*	.
COC(=O)C1=C(C)N(Cc2ccccc2C(F)(F)F)C(=NCc2ccc(OC)cc2)NC1c1ccccc1 (stereo unspecified)	.	.	.	.	0	.
Cc1c(Cl)cccc1N/C(=N/S(=O)(=O)c1cccs1)c1ccccc1	-1%	?	-19	-4	-4	-6%
CC(C)COCC(CN(Cc1ccccc1)c1ccccc1)N1CCCC1 (stereo unspecified)	11µM*	?	-8	-11	-67*	4%
CCOC(=O)Cn1c(=O)oc2cc(S(=O)(=O)N3CCN(c4ccc(F)cc4)CC3)ccc21	.	.	.	.	-14	.
O=[N+]([O-])c1ccc(N=NNc2ccccc2)cc1	217%	31%	185*	64*	.	-2%
CCN(C(=O)CSc1nnc(-c2ccccc2OC)n1N)c1c(N)n(Cc2ccccc2)c(=O)[nH]c1=O	.	.	.	.	5	17%
CN(C(=O)COc1ccc(Br)cc1Cl)C1CCCCC1	-3%	-1%	53*	24*	-16	5%
Cc1cccc(NC(=O)Nc2ccccc2)n1	72%	87%	43*	23*	-65*	-8%
CCOc1cc(CNCCSc2nnnn2-c2ccccc2)ccc1OC	.	.	.	.	-15	.
CC(C)Cn1c(=O)c(C(=O)NCc2ccc3c(c2)OCO3)c(O)c2ccccc21	?	?	-7	-1	22	?
CCn1c(SCC(=O)Nc2ccccc2N2CCCCC2)nc2c1c(=O)n(C)c(=O)n2C	?	.	8	-2	-69*	?
Fc1ccccc1-c1ccc(/C=N/Nc2nc3ccccc3[nH]2)o1	?	0.93µM*	49*	50*	186	0%
Cc1oc(-c2ccc(Cl)cc2)nc1CN1CCCC(C(=O)NCCc2ccccc2)C1 (stereo unspecified)	.	.	.	.	34	.
CCOc1ccc(C(=O)Nc2ccc(-c3nc4ccccc4[nH]3)cc2)cc1[N+](=O)[O-]	1.9µM*	-18%	-5	-3	11	?
O=C(Nc1ccc2c(c1)OCCO2)c1cccs1	97%	2.6µM*	47*	55*	40	2%
